This is an account of results in PubChem BioAssay (NCATS).

Structures are written as SMILES. Results filed as inconclusive are left out. Where a call stands in place of a potency, no number is given. Unmarked numbers belong to inactive results. Active and inactive are the calls of the source. Calls come from the whole dose curve; as a rule, active = well fitted inhibition curve with a large enough effect; inconclusive = small, poorly fitted or top-dose-only effect; inactive = no such curve, though single readings can be large or run the other way.

Rap guanine nucleotide exchange factor 4 (Homo sapiens), sequence (Q8WZA2 whole entry, looked up): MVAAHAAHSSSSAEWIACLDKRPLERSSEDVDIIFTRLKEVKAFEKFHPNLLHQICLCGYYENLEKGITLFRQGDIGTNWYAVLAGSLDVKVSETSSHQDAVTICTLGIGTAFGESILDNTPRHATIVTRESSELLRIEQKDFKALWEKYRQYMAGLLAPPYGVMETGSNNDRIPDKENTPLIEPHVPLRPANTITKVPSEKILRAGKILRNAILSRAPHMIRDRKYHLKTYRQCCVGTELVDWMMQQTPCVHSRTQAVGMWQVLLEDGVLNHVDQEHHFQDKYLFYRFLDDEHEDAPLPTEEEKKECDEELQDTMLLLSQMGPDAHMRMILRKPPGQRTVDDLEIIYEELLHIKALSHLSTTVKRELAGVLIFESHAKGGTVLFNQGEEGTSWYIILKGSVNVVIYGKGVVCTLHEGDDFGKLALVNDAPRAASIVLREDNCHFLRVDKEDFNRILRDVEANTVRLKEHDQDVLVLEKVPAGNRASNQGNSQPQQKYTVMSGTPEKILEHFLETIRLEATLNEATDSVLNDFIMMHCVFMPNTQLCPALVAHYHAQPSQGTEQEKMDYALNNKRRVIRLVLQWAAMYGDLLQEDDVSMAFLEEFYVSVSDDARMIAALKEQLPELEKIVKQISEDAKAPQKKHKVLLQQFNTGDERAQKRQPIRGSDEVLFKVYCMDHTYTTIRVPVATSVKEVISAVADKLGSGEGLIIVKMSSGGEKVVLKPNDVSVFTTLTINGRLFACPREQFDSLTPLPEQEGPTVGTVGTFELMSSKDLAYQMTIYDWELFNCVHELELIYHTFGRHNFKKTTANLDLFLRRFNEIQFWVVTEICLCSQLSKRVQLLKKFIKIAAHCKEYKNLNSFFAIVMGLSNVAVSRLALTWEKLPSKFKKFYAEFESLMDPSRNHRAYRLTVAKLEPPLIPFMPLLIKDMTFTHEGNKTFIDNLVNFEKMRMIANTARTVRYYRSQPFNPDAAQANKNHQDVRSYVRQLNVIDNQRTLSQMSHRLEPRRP
Rap guanine nucleotide exchange factor 3 (Homo sapiens), sequence (O95398 whole entry, looked up): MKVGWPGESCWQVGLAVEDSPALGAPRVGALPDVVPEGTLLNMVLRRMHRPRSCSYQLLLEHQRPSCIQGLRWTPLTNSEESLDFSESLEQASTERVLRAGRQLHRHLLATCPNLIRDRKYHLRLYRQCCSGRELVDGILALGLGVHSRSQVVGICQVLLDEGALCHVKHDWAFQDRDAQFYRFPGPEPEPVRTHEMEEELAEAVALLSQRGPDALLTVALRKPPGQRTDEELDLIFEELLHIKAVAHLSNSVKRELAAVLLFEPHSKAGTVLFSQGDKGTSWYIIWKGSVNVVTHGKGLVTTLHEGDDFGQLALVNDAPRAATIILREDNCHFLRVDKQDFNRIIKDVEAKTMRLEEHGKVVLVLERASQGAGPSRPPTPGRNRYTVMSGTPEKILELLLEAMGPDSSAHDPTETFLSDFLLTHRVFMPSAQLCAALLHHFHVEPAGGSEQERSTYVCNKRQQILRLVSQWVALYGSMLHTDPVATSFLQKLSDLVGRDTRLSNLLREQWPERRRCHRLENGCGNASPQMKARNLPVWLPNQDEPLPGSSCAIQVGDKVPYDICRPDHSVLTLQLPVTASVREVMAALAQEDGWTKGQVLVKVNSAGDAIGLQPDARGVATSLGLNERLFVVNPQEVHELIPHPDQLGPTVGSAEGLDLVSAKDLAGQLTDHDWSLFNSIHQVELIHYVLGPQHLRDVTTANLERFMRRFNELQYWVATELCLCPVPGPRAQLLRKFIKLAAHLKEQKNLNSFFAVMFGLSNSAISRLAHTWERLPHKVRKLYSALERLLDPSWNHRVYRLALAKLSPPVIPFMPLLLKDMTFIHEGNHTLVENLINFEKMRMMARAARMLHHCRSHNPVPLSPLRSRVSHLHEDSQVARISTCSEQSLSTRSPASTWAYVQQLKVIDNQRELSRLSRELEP

The first assay concerns the target Rap guanine nucleotide exchange factor 4 (Homo sapiens) (UniProt Q8WZA2). Briefly: Confirmatory qHTS for antagonist of cAMP-regulated guanine nucleotide exchange factor 4 (EPAC2) (AID 1645885). Note: nearly all actives have a fitted effect of over 25% in size. Note: potency is the fitted concentration of half-maximal effect. The following applies: EPAC2 Rap1B-BODIPY-GDP exchange fluorescence, biochemical; series mostly up to 114 µM.
Consider `Cn1cccc1/C=C1/C(=O)NC(=S)N(Cc2ccc(F)cc2)C1=O`, for which the activity change, negative = inhibition is -22.8% [at 12.7 µM].

As to `COc1ccc(N2C(=O)NC(=O)/C(=C/c3ccc([N+](=O)[O-])s3)C2=O)cc1`, the Potency result is “inactive”.

Take `Oc1c(Cl)cccc1Cc1cc(Cl)cc(Cl)c1O`: the Potency entry was “inactive”.

Consider `CCOC(=O)[C@]12Cc3cc(C)ccc3[C@H]1N(Cc1ccccc1)C(=O)c1ccccc12`, for which the Potency entry was “inactive”.

With `CCC(=NCCCO)c1c(O)n(-c2ccc(OC)cc2)c(=O)[nH]c1=O`, the activity change, negative = inhibition is -12.3% [at 12.7 µM].

With `COc1ccc(-n2c(O)c(/C=C/C=Nc3ccccc3)c(=O)[nH]c2=O)cc1`, the Potency was 16.9 µM (active).

As for `Cc1cc(/C=C2\C(=O)NC(=O)N(c3ccc(Cl)cc3)C2=O)c(C)n1-c1sc2c(c1C#N)CCCC2`, the activity change, negative = inhibition was -14.9% [at 12.7 µM].

Consider `Cc1ccc(C)c(Cn2c(C(=O)O)c(C=O)c3ccccc32)c1`, for which the activity change, negative = inhibition was 3.6% [at 12.7 µM].

In the case of `Cc1ccc(CN2CCCN(Cc3ccccc3C)S2(=O)=O)cc1`, the Potency result is “inactive”.

For the molecule `O=C1NC(=O)N(Cc2ccco2)C(=O)/C1=C/C=C/c1ccco1`, the activity change, negative = inhibition was 0.223% [at 12.7 µM].

In the case of `CCOC(=O)c1cc(CC)sc1/N=C/c1c(O)[nH]c(=S)[nH]c1=O`, the Potency entry was “inactive”.

`Cc1cc(/C=C2/C(=O)NC(=O)N(Cc3ccco3)C2=O)c(C)n1-c1ccccc1O`: the Potency was 0.19 µM (active).

In the case of `CCN1/C(=C/C=C/C2=[N+](CC)c3ccccc3C2(C)C)C(C)(C)c2ccccc21`, the Potency result was “inactive”.

With `Cc1ccc(N2C(=O)NC(=O)/C(=C\C=C\c3ccco3)C2=O)cc1C`, the Potency result was “inactive”.

Consider `CCN(CC)c1ccc(N=Cc2c(O)n(CCC3=CCCCC3)c(=O)[nH]c2=O)cc1`, for which the Potency result is “inactive”.

Turning to `CN1C(=O)/C(=C/c2cccn2-c2ccc3ccccc3c2)C(=O)NC1=S`, the Potency result was “inactive”.

On to `O=Cc1c(C(=O)O)n(Cc2ccc(Cl)cc2)c2ccccc12`, for which the Potency is 42.6 µM (active).

As for `COc1ccc(OCC(=O)N2CCN(CC3CC4C=CC3C4)CC2)cc1` (stereo not given), the activity change, negative = inhibition is 6.27% [at 12.7 µM].

Consider `CCc1nc2ccccc2c(=O)n1-c1ccccc1OC`, for which the Potency is 33.8 µM (active).

For the molecule `O=C(c1cc(Cl)cc(Cl)c1)N1Cc2ccccc2-n2nncc2C1`, the activity change, negative = inhibition was -20.5% [at 12.7 µM].

As for `COc1ccc(-n2c(O)c(/C=C3\C=Nc4ccc(Br)cc43)c(=O)[nH]c2=O)c(OC)c1`, the Potency result is “inactive”.

Turning to `COc1ccc(C(=O)C2CN(C)CC2c2ccc(Cl)cc2)cc1` (stereo not given), the activity change, negative = inhibition was -16.3% [at 12.7 µM].

For the molecule `CC(Cc1ccc(O)cc1)NCC(O)c1ccc(O)c(O)c1` (stereo not given), the activity change, negative = inhibition is -0.704% [at 12.7 µM].

As for `Cc1c(NS(=O)(=O)c2ccccc2)ccc([N+](=O)[O-])c1Cl`, the Potency entry was “inactive”.

With `COC(=O)C1=C(c2ccc3ccccc3c2)C[C@@H]2CC[C@H]1N2C(=O)NC1CC1`, the Potency result is “inactive”.

As for `COC(=O)C1=C(c2cc3ccccc3s2)C[C@@H]2CC[C@H]1N2C(=O)NC1CC1`, the Potency result was “inactive”.

For `O=c1[nH]c(O)c(C=Nc2ccccc2Sc2ccccc2)c(=O)[nH]1`, the Potency entry is “inactive”.

Turning to `Cc1cc(OC(C)C(=O)N[C@H](C(=O)O)c2ccccc2)c2c3c(c(=O)oc2c1)CCC3` (stereo not given in full), the Potency is 42.6 µM (active).

For `COCCCn1c(N)c(C(=O)NCCC(C)C)c2nc3ccccc3nc21`, the activity change, negative = inhibition was -14.1% [at 12.7 µM].

Take `O=C1NC(=O)N(Cc2ccc(F)cc2)C(=O)/C1=C\c1ccc([N+](=O)[O-])s1`: the Potency entry is “inactive”.

With `COc1ccc(N=Cc2c(O)n(Cc3ccccc3)c(=S)[nH]c2=O)c(OC)c1`, the Potency result was “inactive”.

As to `Cn1cc(C=C2C(=O)NC(=O)NC2=O)c2ccccc21`, the Potency was 75.7 µM (active).

On to `CC[C@@H]1c2ccccc2[C@@H]2CC[C@H]1N2c1ccccc1`, for which the activity change, negative = inhibition was -6.37% [at 12.7 µM].

Consider `O=C(O)CC1OCC=C2CN3CCC45C6=CC(=O)C(=O)C([N+](=O)[O-])=C6NC4C1C2CC35` (stereo not given), for which the Potency entry was “inactive”.

Take `COC(=O)c1cn(Cc2ccc(F)cc2)c2ccccc12`: the Potency entry is “inactive”.

Regarding `OC1/C(=C/c2ccc(C(F)(F)F)cc2)N2CCC1CC2` (stereo not given), the Potency result is “inactive”.

Regarding `O=C1NC(=S)N(c2ccccc2)C(=O)/C1=C/c1ccco1`, the Potency result is “inactive”.

In the case of `COc1ccc(OC)c(N2C(=O)NC(=O)/C(=C/c3ccc([N+](=O)[O-])s3)C2=O)c1`, the activity change, negative = inhibition is -32.4% [at 12.7 µM].

Take `COC(=O)c1cn(C(=O)c2cccc3ccccc23)c2ccccc12`: the Potency entry is “inactive”.

For the molecule `CC1=C(O)C(=O)C=C2C1=CC=C1C2(C)CCC2(C)C3CC(C)(C(=O)O)CCC3(C)CCC12C` (stereo not given), the Potency is 0.953 µM (active).

For another assay, the target named is Rap guanine nucleotide exchange factor 3 (Homo sapiens) (UniProt O95398). Briefly: Counterscreen qHTS for antagonist of cAMP-regulated guanine nucleotide exchange factor 3 (EPAC1) (AID 1645888).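 Note: fluorescence loss as bound BODIPY-GDP is released from Rap1B.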 The settings on record: Rap1B-BODIPY-GDP nucleotide exchange, fluorescence; series mostly up to 154 µM. The essentials:
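Rap1B-BODIPY-GDP 250 nM + GDP 50 uM; cpds 7-pt, final 9.74 nM–152 uM (activator mode) or from 7.32 nM upwards (inhibitor mode); RT; FI 480/540 nm at 5 and 30 min, then ± cAMP, reread.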
Turning to `Cn1cccc1/C=C1/C(=O)NC(=S)N(Cc2ccc(F)cc2)C1=O`, the activity change, negative = inhibition is -2.5% [at 30.8 µM].

As to `COc1ccc(N2C(=O)NC(=O)/C(=C/c3ccc([N+](=O)[O-])s3)C2=O)cc1`, the molecule was classed as inactive.

`Oc1c(Cl)cccc1Cc1cc(Cl)cc(Cl)c1O`: the molecule was classed as inactive.

In the case of `CCOC(=O)[C@]12Cc3cc(C)ccc3[C@H]1N(Cc1ccccc1)C(=O)c1ccccc12`, the molecule was classed as inactive.

For the molecule `CCC(=NCCCO)c1c(O)n(-c2ccc(OC)cc2)c(=O)[nH]c1=O`, the activity change, negative = inhibition was -14.3% [at 30.8 µM].

Regarding `COc1ccc(-n2c(O)c(/C=C/C=Nc3ccccc3)c(=O)[nH]c2=O)cc1`, the call was inactive.

On to `Cc1cc(/C=C2\C(=O)NC(=O)N(c3ccc(Cl)cc3)C2=O)c(C)n1-c1sc2c(c1C#N)CCCC2`, for which the activity change, negative = inhibition is -13.5% [at 30.8 µM].

Take `Cc1ccc(C)c(Cn2c(C(=O)O)c(C=O)c3ccccc32)c1`: the activity change, negative = inhibition is -5.1% [at 30.8 µM].

On to `Cc1ccc(CN2CCCN(Cc3ccccc3C)S2(=O)=O)cc1`, for which the molecule was classed as inactive.

In the case of `O=C1NC(=O)N(Cc2ccco2)C(=O)/C1=C/C=C/c1ccco1`, the activity change, negative = inhibition was -7.48% [at 30.8 µM].

Turning to `CCOC(=O)c1cc(CC)sc1/N=C/c1c(O)[nH]c(=S)[nH]c1=O`, the molecule was called inactive.

For the molecule `Cc1cc(/C=C2/C(=O)NC(=O)N(Cc3ccco3)C2=O)c(C)n1-c1ccccc1O`, the activity change, negative = inhibition is -13.1% [at 30.8 µM].

For the molecule `CCN1/C(=C/C=C/C2=[N+](CC)c3ccccc3C2(C)C)C(C)(C)c2ccccc21`, the outcome was inactive.

With `Cc1ccc(N2C(=O)NC(=O)/C(=C\C=C\c3ccco3)C2=O)cc1C`, the molecule was called inactive.

For `CCN(CC)c1ccc(N=Cc2c(O)n(CCC3=CCCCC3)c(=O)[nH]c2=O)cc1`, the result was inactive.

For the molecule `CN1C(=O)/C(=C/c2cccn2-c2ccc3ccccc3c2)C(=O)NC1=S`, the call was inactive.

For the molecule `O=Cc1c(C(=O)O)n(Cc2ccc(Cl)cc2)c2ccccc12`, the molecule was called inactive.

Take `COc1ccc(OCC(=O)N2CCN(CC3CC4C=CC3C4)CC2)cc1` (stereo not given): the activity change, negative = inhibition is -7.66% [at 30.8 µM].

`CCc1nc2ccccc2c(=O)n1-c1ccccc1OC`: the call was inactive.

Regarding `O=C(c1cc(Cl)cc(Cl)c1)N1Cc2ccccc2-n2nncc2C1`, the activity change, negative = inhibition was 29.2% [at 30.8 µM].

As to `COc1ccc(-n2c(O)c(/C=C3\C=Nc4ccc(Br)cc43)c(=O)[nH]c2=O)c(OC)c1`, the call was inactive.

As for `COc1ccc(C(=O)C2CN(C)CC2c2ccc(Cl)cc2)cc1` (stereo not given), the activity change, negative = inhibition is 7.3% [at 30.8 µM].

On to `CC(Cc1ccc(O)cc1)NCC(O)c1ccc(O)c(O)c1` (stereo not given), for which the activity change, negative = inhibition was 6.78% [at 30.8 µM].

For the molecule `Cc1c(NS(=O)(=O)c2ccccc2)ccc([N+](=O)[O-])c1Cl`, the call was inactive.

On to `COC(=O)C1=C(c2ccc3ccccc3c2)C[C@@H]2CC[C@H]1N2C(=O)NC1CC1`, for which the molecule was classed as inactive.

As for `COC(=O)C1=C(c2cc3ccccc3s2)C[C@@H]2CC[C@H]1N2C(=O)NC1CC1`, the molecule was called inactive.

In the case of `O=c1[nH]c(O)c(C=Nc2ccccc2Sc2ccccc2)c(=O)[nH]1`, the outcome was inactive.

With `Cc1cc(OC(C)C(=O)N[C@H](C(=O)O)c2ccccc2)c2c3c(c(=O)oc2c1)CCC3` (stereo not given in full), the molecule was called inactive.

Regarding `COCCCn1c(N)c(C(=O)NCCC(C)C)c2nc3ccccc3nc21`, the activity change, negative = inhibition was 2.52% [at 30.8 µM].

As for `O=C1NC(=O)N(Cc2ccc(F)cc2)C(=O)/C1=C\c1ccc([N+](=O)[O-])s1`, the result was inactive.

As to `COc1ccc(N=Cc2c(O)n(Cc3ccccc3)c(=S)[nH]c2=O)c(OC)c1`, the outcome was inactive.

On to `Cn1cc(C=C2C(=O)NC(=O)NC2=O)c2ccccc21`, for which the outcome was inactive.

In the case of `CC[C@@H]1c2ccccc2[C@@H]2CC[C@H]1N2c1ccccc1`, the activity change, negative = inhibition was -4.57% [at 30.8 µM].

In the case of `O=C(O)CC1OCC=C2CN3CCC45C6=CC(=O)C(=O)C([N+](=O)[O-])=C6NC4C1C2CC35` (stereo not given), the result was inactive.

In the case of `COC(=O)c1cn(Cc2ccc(F)cc2)c2ccccc12`, the call was inactive.

Take `OC1/C(=C/c2ccc(C(F)(F)F)cc2)N2CCC1CC2` (stereo not given): the call was inactive.

On to `O=C1NC(=S)N(c2ccccc2)C(=O)/C1=C/c1ccco1`, for which the call was inactive.

Consider `COc1ccc(OC)c(N2C(=O)NC(=O)/C(=C/c3ccc([N+](=O)[O-])s3)C2=O)c1`, for which the activity change, negative = inhibition is 10.9% [at 30.8 µM].

`COC(=O)c1cn(C(=O)c2cccc3ccccc23)c2ccccc12`: the outcome was inactive.

Take `CC1=C(O)C(=O)C=C2C1=CC=C1C2(C)CCC2(C)C3CC(C)(C(=O)O)CCC3(C)CCC12C` (stereo not given): the molecule was called inactive.
